The source of these data is PubChem BioAssay (Tox21).

Unmarked numbers belong to inactive results. Results filed as inconclusive are left out. Active and inactive are the calls of the source. Unless noted, calls follow the shape of the full dose curve.

Assay [1] can be described thus: Nuclear factor erythroid 2-related factor 2/antioxidant responsive element (Nrf2/ARE) small molecule agonists: qHTS cell viability counter screen in human keratinocytes (AID 1919968; active = well fitted curve in the direction sought with a large enough effect in the repeat runs; an effect the other way counts as inactive or inconclusive; also: nearly all actives have a fitted effect of over 55% in size). A digest of the protocol: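 In human HaCaT keratinocytes stably expressing an ARE-driven luciferase, compound exposure lasted 23 h at 37 C under 5% CO2. Viable cells are quantified with a protease-based fluorogenic reagent (CellTiter-Fluor) read 1 h after addition.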
On the technique in general: qHTS replaces the single test concentration by a dilution series.

Assay [2] in a line: Nuclear factor erythroid 2-related factor 2/antioxidant responsive element (Nrf2/ARE) small molecule agonists: luciferase reporter gene qHTS assay in human keratinocytes (AID 1919969). Also: nearly all actives have a fitted effect of over 35% in size. Also: potency is read from the fitted curve at half-maximal effect.
Assay [3] deals with Gonadotropin-releasing hormone receptor (Homo sapiens) (UniProt P30968). As to the kind of experiment: Human gonadotropin-releasing hormone receptor (GnRHR) small molecule agonists, calcium flux assay in GnRHR-HEK293 cells (AID 1920063). Also: nearly all actives have a fitted effect of over 35% in size. A digest of the protocol: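 Intracellular calcium rise is the read-out: engineered human GnRHR HEK293 cells, dye-loaded, are exposed to DMSO-dissolved compounds and fluorescence at Ex/Em 480/540 is tracked for 3 min.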

The target in assay [4] is KiSS-1 receptor (Homo sapiens) (UniProt Q969F8). The assay can be described thus: Human kisspeptin (KISS1R) small molecule agonists, calcium flux assay in KISS1R-HEK293 cells (AID 1920064; active = well fitted curve in the direction sought with a large enough effect in the repeat runs; an effect the other way counts as inactive or inconclusive). Put shortly: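 Concentration-response testing used 15 concentrations in triplicate on human KISS1R-expressing HEK293 cells. Calcium-dependent fluorescence (Ex/Em 480/540) was followed kinetically for 3 min after compound transfer.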
In general terms: A change in cytosolic calcium serves as a functional read-out for many receptors and channels.

A short description of assay [5]: G protein-coupled receptor (GPCR) small molecule agonists, calcium flux assay: HEK293 wild type cell line counter screen (AID 1920065). A digest of the protocol:
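Fluorescence intensity signals activation. After overnight (18 h) culture and a 1 h calcium dye load at 37 C, compounds are added by pin tool and the plate read at 480/540 nm for 3 min in 1 s steps.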

Assay [6] is described as follows: p53 small molecule agonists, cell-based qHTS assay with human liver microsomes (AID 1963577). Put shortly: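 p53RE-bla cells, 4,000/well, compound added after 5 h, with human liver microsomes 0.5 mg/mL and NADPH 0.5 mg/mL final; 16 h at 37 C, then LiveBLAzer 2 h RT, fluorescence.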
The nature of assay [7]: p53 small molecule agonists, cell-based qHTS assay with rat liver microsomes (AID 1963578). Put shortly:
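p53RE-bla cells, 4,000/well, pre-incubated 5 h, then given compounds plus rat liver microsomes (0.5 mg/mL final) and NADPH (0.5 mg/mL final). Incubation 16 h at 37 C; beta-lactamase reporter read by LiveBLAzer fluorescence after 2 h at room temperature.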

A short description of assay [8]: p53 small molecule agonists, cell-based qHTS assay with human liver microsomes: qHTS cell viability counter screen (AID 1963579). Also: nearly all actives have a fitted effect of over 45% in size. Put shortly:
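p53RE-bla cells, 4,000/well, dosed 5 hours after plating, with human liver microsomes (0.5 mg/mL final) plus NADPH (0.5 mg/mL final), 16 hours at 37 C. Viability read as CellTiter-Glo luminescence after 30 min at room temperature.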

Assay [9] can be described thus: p53 small molecule agonists, cell-based qHTS assay with rat liver microsomes: qHTS cell viability counter screen (AID 1963580). Also: nearly all actives have a fitted effect of over 45% in size. Put shortly:
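Rat liver microsome (0.5 mg/mL final) and NADPH (0.5 mg/mL final) co-incubation with compounds for 16 h at 37 C on HCT-116 p53RE-bla cells; cytotoxicity taken from intracellular ATP luminescence.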

Assay [10] can be described thus: p53 small molecule agonists, cell-based qHTS assay (AID 1963582; active = well fitted activation curve with a large enough effect in the signal ratio in the repeat runs, not every such curve was filed as active; the % refers to the signal ratio). Put shortly: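 After plating, p53RE-bla cells sat 5 h in the incubator; compounds or DMSO vehicle were pinned in; a 16 h incubation at 37 C followed; FRET substrate was added and, 2 h later at RT, fluorescence was measured.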
Assay [11] addresses 5-hydroxytryptamine receptor 2A (Homo sapiens) (UniProt P28223). As to the kind of experiment: 5-hydroxytryptamine receptor 2A (HTR2A) small molecule antagonists, cell-based qHTS assay (AID 1963586). Also: nearly all actives have a fitted effect of over 45% in size. Put shortly: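 CHO cells stably expressing human HTR2A were plated for 18 h at 37 C, then loaded with calcium dye for 1 h. Compounds were preincubated 5 min at room temperature before DOI (4 nM solution) was added. Kinetic fluorescence was read for 3 min.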

The target is the same in assay [12]. As to the kind of experiment: 5-hydroxytryptamine receptor 2A (HTR2A) small molecule agonists, cell-based qHTS assay (AID 1963587). Also: nearly all actives have a fitted effect of over 30% in size. Put shortly: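 Kinetic calcium-flux fluorescence (2 min, 1 sec intervals) after compound addition in agonist mode. HTR2A-CHO cells were cultured 18 h, then dye-loaded 1 h at 37 C.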
In assay [13] the target is Muscarinic acetylcholine receptor M1 (Homo sapiens) (UniProt P11229). As to the kind of experiment: Cholinergic receptor muscarinic 1 (CHRM1) small molecule antagonists, cell-based qHTS assay (AID 1963588). Also: nearly all actives have a fitted effect of over 40% in size. Put shortly: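 Compounds were tested at 15 concentrations in three independent runs. Dye-loaded CHRM1-CHO cells were exposed 5 min at room temperature before stimulation by acetylcholine added at 50nM. Intracellular calcium was read kinetically on FDSS for 3 min.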

Assay [14] can be described thus: cAMP Responsive Elements (CRE) small molecule agonists, cell-based qHTS assay (AID 1963590). A digest of the protocol: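 Compound exposure lasted 3 h at 37 C/5% CO2 in CRE-bla HEK 293T cells grown in assay medium with 10% dialyzed FBS and 25 mM HEPES. Reporter signal came from LiveBLAzer B/G FRET substrate, 2 h, room temperature.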
A short description of assay [15]: cAMP Responsive Elements (CRE) small molecule antagonists, cell-based qHTS assay (AID 1963591; active = well fitted inhibition curve with a large enough effect in the signal ratio in the repeat runs, not every such curve was filed as active; the % refers to the signal ratio). A digest of the protocol: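 Stimulation used NKH477 at a final 0.25 uM for 3 h in compound-treated CRE-bla HEK293T cells, seeded 18 h beforehand. Reporter activity was measured with LiveBLAzer B/G FRET substrate after 2 h at room temperature.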
Assay [16] has as its target Beta-2 adrenergic receptor (Homo sapiens) (UniProt P07550). As to the kind of experiment: Adrenergic beta2 receptor (ADRB2) small molecule antagonists, cell-based qHTS assay (AID 1963592). Also: series mostly up to about 92 µM; nearly all actives have a fitted effect of over 50% in size. A digest of the protocol:
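Assay format: CHO-ADRB2 cells, 18-20hr seeding at 37C/5% CO2, then compound plus 1nM isoproterenol agonist mix for 0.5hr RT. Homogeneous time-resolved fluorescence cAMP detection after 1hr, expressed as 665/615 nm ratio.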

Assay [17] addresses D(2) dopamine receptor (Homo sapiens) (UniProt P14416). As to the kind of experiment: Dopamine D2 receptor (DRD2) small molecule agonists, cell-based qHTS assay (AID 1963594). Also: nearly all actives have a fitted effect of over 35% in size. A digest of the protocol: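 cAMP accumulation in DRD2-HEK293 cells measured by HTRF after 1 h detection; compounds added 10 min before NKH477 (200nM […]) forskolin-analogue stimulation, 30 min at room temperature, with Ro20-1724 present at 0.1 mM final.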

Assay [18] has the same target. The assay can be described thus: Dopamine D2 receptor (DRD2) small molecule antagonists, cell-based qHTS assay (AID 1963595; active = well fitted inhibition curve with a large enough effect in the signal ratio in the repeat runs, with a control signal flat; the % refers to the signal ratio). A digest of the protocol: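 Human DRD2 antagonist qHTS measuring cAMP by HTRF. The cells are exposed to compound for 10 min, then to NKH477 (200 nM) and quinpirole (12 nM) for 30 min at RT, with Ro20-1724 (0.1 mM) present throughout.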
The target of assay [19] is Muscarinic acetylcholine receptor M1 (Homo sapiens) (UniProt P11229). As to the kind of experiment: Cholinergic receptor muscarinic 1 (CHRM1) small molecule agonists, cell-based qHTS assay (AID 1963589). Also: nearly all actives have a fitted effect of over 35% in size. Put shortly:
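Fluorescent calcium dye reports M1 activation in stably transfected CHO cells. Compounds, 15 concentrations, added after 1 h dye loading at 37 C; kinetic reading at 1 sec intervals.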

Chain of KiSS-1 receptor (Homo sapiens) (Q969F8 whole entry, looked up): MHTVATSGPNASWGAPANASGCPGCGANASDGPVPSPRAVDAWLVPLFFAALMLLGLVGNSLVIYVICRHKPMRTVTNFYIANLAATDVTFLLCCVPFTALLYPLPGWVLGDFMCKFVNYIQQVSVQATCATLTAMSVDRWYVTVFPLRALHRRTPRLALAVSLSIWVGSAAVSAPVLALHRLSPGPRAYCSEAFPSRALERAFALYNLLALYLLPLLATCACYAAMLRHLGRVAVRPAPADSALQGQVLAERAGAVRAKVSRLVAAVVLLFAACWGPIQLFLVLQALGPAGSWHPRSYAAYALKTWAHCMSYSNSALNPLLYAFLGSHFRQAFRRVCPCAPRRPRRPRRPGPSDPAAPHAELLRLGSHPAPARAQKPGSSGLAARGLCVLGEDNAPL
Chain of Beta-2 adrenergic receptor (Homo sapiens) (P07550 whole entry, looked up): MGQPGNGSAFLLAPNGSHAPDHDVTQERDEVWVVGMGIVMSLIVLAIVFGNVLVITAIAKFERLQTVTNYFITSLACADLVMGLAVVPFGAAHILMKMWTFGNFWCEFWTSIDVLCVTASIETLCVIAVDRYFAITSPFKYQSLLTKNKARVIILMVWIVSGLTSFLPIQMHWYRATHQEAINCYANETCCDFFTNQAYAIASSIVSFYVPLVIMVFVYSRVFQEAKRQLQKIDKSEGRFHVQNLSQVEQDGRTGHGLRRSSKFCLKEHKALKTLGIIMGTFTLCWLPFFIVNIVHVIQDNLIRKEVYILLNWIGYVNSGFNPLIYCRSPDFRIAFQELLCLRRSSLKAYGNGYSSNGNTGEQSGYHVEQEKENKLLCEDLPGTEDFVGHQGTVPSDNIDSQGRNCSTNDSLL
Chain of D(2) dopamine receptor (Homo sapiens) (P14416 whole entry, looked up): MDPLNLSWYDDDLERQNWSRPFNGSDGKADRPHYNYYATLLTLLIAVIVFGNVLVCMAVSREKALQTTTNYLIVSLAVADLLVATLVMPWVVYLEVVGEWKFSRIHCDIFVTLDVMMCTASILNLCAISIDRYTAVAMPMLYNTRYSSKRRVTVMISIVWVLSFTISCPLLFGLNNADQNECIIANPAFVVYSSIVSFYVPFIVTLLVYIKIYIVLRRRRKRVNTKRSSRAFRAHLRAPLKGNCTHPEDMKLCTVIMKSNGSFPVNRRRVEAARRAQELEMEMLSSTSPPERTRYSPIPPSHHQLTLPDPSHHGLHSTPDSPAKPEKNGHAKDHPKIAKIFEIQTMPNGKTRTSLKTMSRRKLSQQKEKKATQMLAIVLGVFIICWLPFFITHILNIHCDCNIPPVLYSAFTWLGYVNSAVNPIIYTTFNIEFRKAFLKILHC
Chain of Gonadotropin-releasing hormone receptor (Homo sapiens) (P30968 whole entry, looked up): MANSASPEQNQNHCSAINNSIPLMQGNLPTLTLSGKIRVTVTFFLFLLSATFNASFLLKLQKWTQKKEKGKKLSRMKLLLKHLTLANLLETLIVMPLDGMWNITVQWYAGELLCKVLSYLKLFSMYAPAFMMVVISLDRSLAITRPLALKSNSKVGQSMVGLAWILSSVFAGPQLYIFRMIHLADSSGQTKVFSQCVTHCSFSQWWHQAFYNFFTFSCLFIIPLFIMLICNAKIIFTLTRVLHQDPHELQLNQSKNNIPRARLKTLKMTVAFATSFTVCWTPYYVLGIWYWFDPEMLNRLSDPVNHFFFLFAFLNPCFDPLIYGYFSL
Chain of Muscarinic acetylcholine receptor M1 (Homo sapiens) (P11229 whole entry, looked up): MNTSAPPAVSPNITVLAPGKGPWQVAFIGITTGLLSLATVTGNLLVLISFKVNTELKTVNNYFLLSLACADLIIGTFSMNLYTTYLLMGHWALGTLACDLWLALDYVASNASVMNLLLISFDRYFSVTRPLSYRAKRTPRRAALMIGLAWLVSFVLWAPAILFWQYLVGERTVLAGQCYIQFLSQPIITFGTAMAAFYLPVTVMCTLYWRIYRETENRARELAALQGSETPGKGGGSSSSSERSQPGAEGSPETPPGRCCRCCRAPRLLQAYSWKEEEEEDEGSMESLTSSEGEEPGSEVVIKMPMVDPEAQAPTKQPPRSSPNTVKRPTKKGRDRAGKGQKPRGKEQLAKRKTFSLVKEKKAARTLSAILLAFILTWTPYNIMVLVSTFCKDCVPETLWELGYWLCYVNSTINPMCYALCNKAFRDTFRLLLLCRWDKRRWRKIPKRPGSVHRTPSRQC
Chain of 5-hydroxytryptamine receptor 2A (Homo sapiens) (P28223 whole entry, looked up): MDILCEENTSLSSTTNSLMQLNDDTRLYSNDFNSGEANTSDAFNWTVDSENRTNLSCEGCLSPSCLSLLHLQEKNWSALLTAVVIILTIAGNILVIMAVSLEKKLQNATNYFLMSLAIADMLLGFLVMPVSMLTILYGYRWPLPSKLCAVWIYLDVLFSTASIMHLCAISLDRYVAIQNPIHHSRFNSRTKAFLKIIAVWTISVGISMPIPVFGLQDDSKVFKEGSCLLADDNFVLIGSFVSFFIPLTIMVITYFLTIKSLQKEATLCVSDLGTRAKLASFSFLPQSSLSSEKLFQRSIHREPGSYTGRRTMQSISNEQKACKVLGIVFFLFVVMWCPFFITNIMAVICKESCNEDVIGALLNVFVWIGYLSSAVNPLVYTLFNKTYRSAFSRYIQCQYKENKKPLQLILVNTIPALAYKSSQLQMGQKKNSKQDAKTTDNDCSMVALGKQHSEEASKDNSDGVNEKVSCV

On to `C=CC(C)C#N` (configuration not stated), for which the Potency entry in [1], in assay [2], in [3], in [6], in assay [7] and in assay [8] was “inactive” throughout. Further, the Potency result in assay [9], in assay [10], in assay [11], in [12], in [13] and in assay [14] was “inactive” each time. In addition, the Potency entry in assay [15], in assay [16], in [17] and in [18] was “inactive” in each case. In addition, the outcome in assay [4] and in [5] was inactive.

Consider `CC(=O)Nc1ccccc1C`, for which the Potency entry in assay [1], in [2], in assay [3], in assay [6], in assay [7] and in assay [8] was “inactive” in each case. Besides, the Potency entry in assay [9], in assay [10], in assay [11], in [12], in assay [13] and in assay [19] was “inactive” each time. Further, the Potency result in [14], in [15], in [17] and in assay [18] was “inactive” in each case. For the same compound, the outcome in [4] and in assay [5] was inactive.

For the compound `CCCCCCCCCCCCCCCCOP(=O)([O-])OCC[N+](C)(C)C`, the Potency entry in assay [1], in assay [2], in assay [3], in assay [6], in assay [7] and in assay [8] was “inactive” in each case. Further, the Potency result in [9], in [10], in assay [11], in assay [12], in assay [19] and in [14] was “inactive” throughout. Also, the Potency result in assay [15], in [16] and in assay [18] was “inactive” throughout. Also, the result in [4] and in [5] was inactive.

`NCCS`: the Potency result in assay [1], in assay [2], in [3], in assay [6], in assay [7] and in assay [8] was “inactive” each time. For the same compound, the Potency entry in assay [9], in [10], in [11], in assay [12], in assay [19] and in [14] was “inactive” in each case. Also, the Potency result in assay [16], in assay [17] and in [18] was “inactive” in each case. For the same compound, the outcome in assay [4] and in [5] was inactive.

For the compound `CC(C)(C)NSc1nc2ccccc2s1`, the Potency entry in [1], in [3], in assay [6], in [7], in [8] and in assay [9] was “inactive” throughout. For the same compound, the Potency entry in assay [10], in [11], in assay [12], in [19], in assay [14] and in assay [15] was “inactive” in each case. Besides, the Potency entry in [17] and in assay [18] was “inactive” each time. In addition, the Potency in [2] was 24.8 µM (active). In addition, the result in [4] and in assay [5] was inactive.

Turning to `CCO[Si](CC)(OCC)OCC`, the Potency result in assay [1], in assay [2], in [3], in assay [6], in assay [7] and in assay [8] was “inactive” each time. The Potency result in [9], in [10], in [11], in [12], in [19] and in [14] was “inactive” each time. Also, the Potency result in assay [15], in assay [16] and in assay [18] was “inactive” in each case. For the same compound, the result in [4] and in assay [5] was inactive.

For the compound `O=c1[nH]cccc1O`, the Potency entry in assay [1], in assay [2], in assay [3], in [6], in [7] and in assay [8] was “inactive” throughout. Besides, the Potency entry in [9], in assay [10], in assay [11], in assay [12], in [13] and in assay [14] was “inactive” each time. Besides, the Potency entry in assay [15], in [16], in [17] and in [18] was “inactive” in each case. The outcome in assay [4] and in assay [5] was inactive.
